Among all 220,000 compounds or so, about 830 (0.38%) were called active. These entries were drawn from the full list. Potency and affinity values are given separately. Unmarked numbers belong to inactive results.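 The calls were made as follows: active = compound inhibiting the enzyme by more than half at any dose during confirmatory dose-response retesting; inconclusive = strong single-dose inhibitors picked by rank but not retested; inactive = the rest.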
target: Leucine aminopeptidase (Plasmodium falciparum (isolate 3D7)) (UniProt Q8IL11); assay: P. falciparum M17LAP inhibitors, primary screen, biochemical, fluorogenic H-Leu-NHMec substrate, 1536-well (AID 1619); settings: recombinant M17LAP, H-Leu-NHMec fluorogenic kinetic assay; at 30 µM; stronger effect = higher value;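 also: plate controls were full reaction with DMSO carrier for no effect and no enzyme background for full effect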
Sequence (Q8IL11 whole entry, looked up): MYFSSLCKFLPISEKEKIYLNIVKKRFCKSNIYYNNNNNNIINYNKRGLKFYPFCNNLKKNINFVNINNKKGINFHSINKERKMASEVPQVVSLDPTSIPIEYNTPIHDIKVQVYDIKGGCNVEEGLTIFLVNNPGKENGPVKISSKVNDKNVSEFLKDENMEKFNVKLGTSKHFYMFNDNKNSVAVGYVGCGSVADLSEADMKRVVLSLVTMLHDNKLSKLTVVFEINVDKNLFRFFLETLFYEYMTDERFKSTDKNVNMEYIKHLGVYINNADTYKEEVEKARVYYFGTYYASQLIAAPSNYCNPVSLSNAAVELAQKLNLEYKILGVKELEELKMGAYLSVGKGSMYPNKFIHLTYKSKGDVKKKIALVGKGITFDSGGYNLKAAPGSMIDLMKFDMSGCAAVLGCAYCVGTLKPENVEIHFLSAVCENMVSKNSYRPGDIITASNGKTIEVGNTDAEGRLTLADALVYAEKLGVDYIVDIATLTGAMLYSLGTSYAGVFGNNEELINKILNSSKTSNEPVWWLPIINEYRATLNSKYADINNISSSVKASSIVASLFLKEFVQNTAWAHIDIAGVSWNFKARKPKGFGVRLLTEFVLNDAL

SMILES | inhibition [%]
Cc1cc(NS(=O)(=O)c2ccc(NC(=O)Nc3cccc(Cl)c3)cc2)no1 | 41
O=C(CSc1nc2ccccc2s1)Nn1cnnc1 | 6.17
Cc1noc(NS(=O)(=O)c2ccc(NC(=O)CSc3nc4ccccc4[nH]3)cc2)c1C | -54.8
Cc1nn(-c2ccccc2)c(Cl)c1/C=C(\C#N)C(=O)NC(C)C | 0.39
COCc1cc(C)nc(N/N=C/c2ccc(Cl)c(Cl)c2)c1C#N | -7.61
O=[N+]([O-])c1ccc(Nc2c3ccccc3nc3ccccc23)cc1 | -29.4
Cc1ccc(NC(=O)CN2C(=O)N/C(=C\c3cccnc3)C2=O)cc1 | 2.33
Cc1ccc(Cn2c(SCc3cccnc3)nc3c2c(=O)n(C)c(=O)n3C)cc1 | 5.09
CC(=O)Nc1ccc(NC(=O)CN(c2cccc(C)c2)S(C)(=O)=O)cc1 | 1.19
CCc1cccc(NC(=O)CCc2nc(-c3cccs3)no2)c1 | 17.6
CCNC(=S)Nc1ccc(Cl)c([N+](=O)[O-])c1 | -6.59
NC(=O)CC(NC(=O)Cc1ccc(Br)cc1)c1ccc(NCc2ccc(F)c(F)c2)c([N+](=O)[O-])c1 (stereo not given) | -2.21
Cc1noc(NS(=O)(=O)c2ccc(N/C=C/C(=O)c3ccc(F)cc3)cc2)c1C | 20.6
Cc1noc(NS(=O)(=O)c2ccc(N/C=C/C(=O)c3ccc4c(c3)OCO4)cc2)c1C | 36.4
Cc1noc(NS(=O)(=O)c2ccc(NC(=O)CSc3n[nH]c(-c4ccccc4)n3)cc2)c1C | -60.9
Cc1cc(C)nc(SCC(=O)Nc2ccc(S(=O)(=O)Nc3onc(C)c3C)cc2)n1 | -13.9
Cc1cc(C(=O)Nc2ccc(S(=O)(=O)Nc3onc(C)c3C)cc2)c(C)o1 | -21.9
Cc1cc(C)c(C(=O)Nc2ccc(S(=O)(=O)Nc3onc(C)c3C)cc2)c(C)c1 | -10.6
CCSc1cnn(-c2ccccc2)c(=O)c1SCC | 9.04
Cc1ccc(C(=O)O)cc1NC(=O)C1CCCN1S(=O)(=O)c1cccc2nsnc12 (stereo not given) | -2.3
CC(=O)Nc1ccccc1OCC(=O)NC(C)c1ccc(F)cc1 (stereo not given) | 7.52
CCOC(=O)c1oc2ccccc2c1NC(=O)c1ccc(S(=O)(=O)N2CCCC2)cc1 | -6.8
S=c1[nH]nc(-c2cc(-c3ccccc3)n[nH]2)n1/N=C/c1ccc(Cl)cc1 | 1.35
O=C(Nc1ccc(Cl)cc1)c1csc(-c2ccccc2)n1 | -10.4
CC(C)OC(=O)/C(C#N)=C/c1cn(C)c2ccccc12 | -3.85

SMILES | inhibition [%]
Cc1ccc(SCc2[nH]nc3c2C2(C(=O)Nc4ccc(F)cc42)C(C#N)=C(N)O3)cc1 (stereo not given) | 10.5
CC(=O)N1CCC2(CC1)C(C#N)=C(N)Oc1n[nH]c(C)c12 | 8.86
COCc1[nH]nc2c1C1(CCSCC1)C(C#N)=C(N)O2 | 11.4
CC(=O)N1CCC2(CC1)C(C#N)=C(N)Oc1n[nH]c(C(F)(F)F)c12 | -15.9
CCCC(=O)Nc1ccc(C(=O)NN2C(=O)c3ccccc3C2=O)cc1 | -2.16
O=C(c1ccccn1)N(Cc1ccco1)C1(C(=O)NC2CCCCC2)CCCCC1 | 1.03
CC1CCCCN1CC(=O)Nc1cc(S(=O)(=O)N2CCOCC2)ccc1N1CCCC1 (stereo not given) | 4.92
Cc1ccc(NC(=O)N2CCCCC2)cc1NC(=O)N1CCCCC1 | -2.13
CC1(C)CC(CC(=O)NNc2nc(-c3ccccc3)cs2)C(=O)O1 (stereo not given) | 12.7
CC1CC(CC(=O)Nc2nc(-c3ccccc3)cs2)C(=O)O1 (stereo not given) | 2.05
C/C(CC1CC(COCC(C)C)OC1=O)=N\Nc1nc(-c2ccccc2)cs1 (stereo not given) | 10.7
CC1CC(CC(=O)NNc2nc(-c3ccccc3)cs2)C(=O)O1 (stereo not given) | 12.5
O=C(CN(Cc1ccco1)S(=O)(=O)c1ccccc1)N/N=C/c1ccccc1C(=O)O | 38.3
CCOc1cc(C(=O)OCC(=O)Nc2cc(C)on2)ccc1OCC(C)C | -3.97
Cc1ccccc1NC(=O)Cn1nnc(-c2ccc(N3CCOCC3)cc2)n1 | 2.77
COc1ccccc1N(CC(=O)Nc1cc(C)on1)S(=O)(=O)c1ccc(Cl)cc1 | -0.47
NC(=O)[C@@H]1CCCN1Cc1nc(-c2cccs2)no1 | -3.71
CCCCCCN1C=CC(=C/C=C(\C#N)C(=O)OCC)C=C1 | -2.08
CCOC(=O)/C(C#N)=C/N=c1ccc(C)cn1C | 12.6
CCCN1C=CC(=CC=C(C#N)C#N)C=C1 | 40.8
CCOC(=O)/C(C#N)=C\N(C)C | 5.6
C=CCN1C=C/C(=C\C=C(C#N)C#N)c2ccccc21 | -9.06
CCOC(=O)/C(C#N)=C/C=C1/C=CC=CN1C | 20
CCOC(=O)/C(C#N)=C/C=C1\C=Cc2ccccc2N1CC | 1.1
CCOC(=O)/C(C#N)=C\c1ccc(CC)s1 | 14.8

— PubChem BioAssay AID1619 (SRMLSC, 2009)
